Screening data from PubChem.
Most compounds without a hit are left out; they make up all but 2.4% or so of the library.
NadD inh: inhibitors of Staphylococcus aureus NadD | purified NadD enzyme, colorimetric absorbance read-out | inhibition, % at 20 µM | hit rate 0.78% among 360,000 | AID 602399; in the data active = inhibition above about 26%
Rpn11 inh: blocks the human proteasome subunit Rpn11; O00487; human 26S proteasome, Ub4-pepOG fluorescence polarization; 20S core pre-blocked with epoxomicin; inhibition, % at 20 µM; hit rate 0.59% among 360,000;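 active = inhibition at 20 µM, scaled to each plate's controls, above about 33%, limit read from the data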
Target sequence (O00487 whole entry, looked up): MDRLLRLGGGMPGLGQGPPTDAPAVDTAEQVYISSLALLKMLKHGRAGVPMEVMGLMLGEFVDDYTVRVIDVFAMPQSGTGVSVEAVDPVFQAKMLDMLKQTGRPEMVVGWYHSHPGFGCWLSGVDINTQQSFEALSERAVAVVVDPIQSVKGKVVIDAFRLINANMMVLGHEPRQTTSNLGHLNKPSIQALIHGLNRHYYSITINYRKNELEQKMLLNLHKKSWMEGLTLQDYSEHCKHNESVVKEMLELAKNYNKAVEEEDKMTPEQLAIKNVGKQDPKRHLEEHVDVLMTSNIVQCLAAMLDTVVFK
PP5 primary: blocks human protein phosphatase 5 activity; purified PP5c, OMFP substrate fluorescence; P53041; inhibition, % at 6.7 µM; AID 1987; hit rate 0.18% among 320,000;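 active = inhibition above the campaign's mean inhibition across all tested compounds plus 3 SD, cut at about 9.5% in these data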;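 also: 0% = DMSO only and 100% = 100 µM cantharidin control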
PP1 inh: blocks human PP1-alpha phosphatase, a PP5 counter-screen. inhibition, % at 6.7 µM. AID 2235. purified PP1alpha, OMFP fluorescence. hit rate 0.9% among 320,000;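 active = inhibition above the mean inhibition of all tested compounds plus 3 SD, computed separately for each screening campaign, cut at about 15% in these data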
PREPL inh: inhibits the human prolyl oligopeptidase-like enzyme | Q4J6C6 | recombinant PREPL, fluorescence polarization activity-based probe | inhibition, % at 5.96 µM | hit rate 0.68% among 320,000; in the data active = inhibition above about 43%;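 also: 0% = enzyme with DMSO and 100% = wells lacking enzyme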
Rpn11 inh conf: Rpn11 inhibition confirmation, single concentration. hit rate 29% among 1,900. purified human 26S proteasome, Ub4-pepOG fluorescence polarization; proteasome pretreated with epoxomicin. AID 602318. shares compounds with Rpn11 inh. inhibition, % at 20 µM
MMP-2 counter: blocks human MMP-2, flagging nonselective RPN11 hits; shares compounds with Rpn11 inh; recombinant MMP-2, FRET peptide cleavage fluorescence; inhibition, % at 20 µM; hit rate 4% among 1,900; AID 602330;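 also: human MMP-2 activated beforehand with APMA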
Thrombin FP: blocks bovine thrombin, flagging nonselective RPN11 hits; shares compounds with Rpn11 inh; bovine thrombin cleavage of Ub4-pepOG, fluorescence polarization; inhibition, % at 20 µM; hit rate 13% among 1,900; AID 602333;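 active = mean inhibition at least 40% at 20 µM, or signal 3 deviations below plate average, so some actives read negative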;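 also: plate controls were thrombin with DMSO for no effect and buffer wells lacking thrombin for full effect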
NadD inh conf: confirmation of Staphylococcus aureus NadD inhibitors | AID 624309 | hit rate 13% among 2,000 | shares compounds with NadD inh | inhibition, % at 20 µM | purified S. aureus NadD, colorimetric enzyme assay; in the data active = inhibition mostly above about 42%, no sharp cut-off; inactive = mostly below about 42%
* marks the source's active call; other numbers are inactive results; . = no result given. Rule as the data show it, unless noted: active = inhibition above about 40%; inactive = the rest.

SMILES	NadD inh	Rpn11 inh	PP5 primary	PP1 inh	PREPL inh	Rpn11 inh conf	MMP-2 counter	Thrombin FP	NadD inh conf
O=C(/C=C/c1cccs1)Nc1cccc(NC(=O)/C=C/c2cccs2)n1	32*	45*	2	7	3	56*	18	41*	33
COc1ccc(-c2ccc(C#N)c(SCC(=O)Nc3sc4c(c3C#N)CCC4)n2)cc1	17	18	2	-1	5	.	.	.	.
Cc1nc2c(sc(=S)n2Cc2ccco2)c(=O)n1CC(=O)Nc1cc(F)ccc1F	3	2	-1	1	20	.	.	.	.
COc1ccc(OCC(=O)Nc2cc(OC)ccc2N2CCCCC2)cc1	0	5	4	1	11	.	.	.	.
COc1ccc(-c2ccc3c(c2)S(=O)(=O)c2cccc(C(=O)N4CCN(c5c(Cl)cncc5Cl)CC4)c2C3=O)cc1OC	44*	76*	.	.	17	43*	-13	17	17
COc1ccc(NC(=O)C2Cc3c(-c4cccc(C(N)=O)c4)ccnc3O2)cn1 (stereo not drawn)	-10	-1	.	.	.	.	.	.	.
CCOC(=O)c1c(NC(=O)CC(C)C)sc(C(C)=O)c1C	-5	-14	3	-1	-6	.	.	.	.
O=C(Cc1cccc2ccccc12)Nc1ccc(-c2cc3ccccc3oc2=O)cc1	32*	43*	0	17*	-18	10	-9	-7	14
CCc1nc(SCC(=O)NC2CCCC2)c2c(=O)n(C)c(=O)n(C)c2n1	-3	0	2	0	4	.	.	.	.
CCOc1ccc2nc(N3C(=O)/C(=C/c4ccc(Cl)cc4)NC3=S)sc2c1	49*	47*	.	.	.	31	-6	0	12
Nc1cc2nc[nH]c2cc1N	39*	45*	.	.	.	-19	3	-29	37
CCN(CC)C(=O)CN1C(=O)COCC1=O	5	-5	-1	-2	9	.	.	.	.
CCOC(=O)Cc1csc(NC(=O)c2sc3nc4c(C)cc(C)cc4cc3c2N)n1	40*	48*	-1	6	21	24	-17	-2	2
Cc1nc2c(C)cccc2c2c1CCN2c1ccccc1F	-3	-4	1	-1	7	.	.	.	.
COc1cc(/C=C(\C#N)c2nc(-c3cc4ccccc4oc3=O)cs2)ccc1O	50*	72*	-4	-5	4	19	36	-40	-6
CC(=O)c1ccc(OCC(=O)Nc2ccc(N3CCCCC3)cc2)cc1	0	-2	0	0	21	.	.	.	.
COc1ccc(/C=C2\Sc3ccc(C(=O)NCCN4CCCCCC4)cc3N(C)C2=O)cc1	47*	42*	2	3	38	40	-82	31	8
O=C(CCCOc1ccc(Cl)cc1)NCCc1ccccc1	-6	-3	2	0	-34	.	.	.	.
COc1ccc(Cl)cc1NC(=O)c1nnn(CC(=O)Nc2ccc(OC)c(OC)c2)c1N	-3	-2	0	-1	-3	.	.	.	.
Cc1ccc2oc(=O)c3cc(C(=O)NCCCN4CCCCCC4)sc3c2c1	37*	56*	4	4	8	7	-4	-9	-8
N#Cc1ccccc1Cn1cc(/C=N/Nc2ccc([N+](=O)[O-])cn2)c2ccccc21	32*	60*	2	1	12	34	-15	2	5
O=C(/C=C/c1ccc(Br)cc1)NC(=S)Nc1ccc(S(=O)(=O)Nc2nccs2)cc1	54*	129*	-1	-1	13	22	18	0	17
COCCCn1c(=O)/c(=C\c2ccccc2OC(F)F)s/c1=C(/C#N)C(=O)NCCOC	-8	.	-1	1	-2	.	.	.	.
CCN(CC)c1ccc(/C=N/NC(=O)CN2CCCc3ccccc32)cc1	4	-5	1	11	19	.	.	.	.
CS(=O)(=O)N1CCCCC1c1cc(C(=O)NCc2ccc(Cl)c(Cl)c2)no1 (stereo not drawn)	-5	-2	.	.	.	.	.	.	.
Cc1ccnc(NS(=O)(=O)c2ccc(NC(=O)c3cc(-c4ccc(Br)cc4)nc4ccccc34)cc2)n1	74*	38*	4	14	-11	18	10	8	46*
